“And” between values parts separate entries of the source, which are not always exact repeats. Equal values may be shown once. The source made the active and inactive calls. Cut-off read from the data, not from the text of the source, unless noted: active = parasite load remaining mostly below about 12% (no sharp cut-off); inactive = mostly above about 10%.
Assays:
[1] = P. berghei load reduction in hepatocytes – cell-based, HepG2, luciferase luminescence, HepG2 viability, primary screen (AID 624349);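 note: 100% = mean of DMSO negative control wells on the same plate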; conditions: P. berghei liver stage in HepG2, luciferase luminescence, concentration not given here; parasite load remaining: stronger effect = lower value; viability: measured here: HepG2 viability without parasites
[2] = Wnt pathway potentiators raising nuclear beta-catenin – imaging, WNT3A-conditioned medium, mouse C2C12, NPC library, primary screen (AID 1117326; in the data active = nuclear beta-catenin stimulation mostly above about 4.2%, no sharp cut-off; inactive = mostly below about 10%; note: reference of the scale not given here); conditions: stronger effect = higher value
[3] = stimulators of insulin release from INS-1E, primary screen, cell-based, 5 mM glucose, NPC library (AID 1117329;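 active = compound raises insulin release from rat beta cells at 5 mM glucose, no numeric limit stated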; note: reference of the scale not given here); conditions: rat INS-1E insulin secretion, at 10 µM, stronger effect = higher value
[4] = growth inhibition of GSK3B-pretreated HCT116 cells – cell-based, CellTiter-Glo, 0.2 to 20 µM (AID 1117336;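 active = compounds lowering colon cancer cell viability after pretreatment blocking the GSK3B kinase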); conditions: HCT116 viability after GSK3B inhibitor, at 20 µM, stronger effect = higher value
[5] = inhibition of endothelial tube formation, primary screen, imaging, VEGF stimulated, CD31 staining, tube area, NPC library (AID 1117340;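 active = compound that reduces growth-factor-driven endothelial tube area in a mixed cell culture, no cutoff stated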); conditions: VEGF-stimulated ADSC/ECFC co-culture, at 10 µM, stronger effect = higher value
[6] = GLP1 release stimulators, primary, NCI-H716, NPC library (AID 1117341;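 active = compound raises GLP1 secretion from the human gut endocrine cells, with no numeric limit stated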; note: reference of the scale not given here); conditions: NCI-H716 cells, at 10 µM, stronger effect = higher value
[7] = HCT116 colon cancer cell growth inhibition, primary screen, CellTiter-Glo luminescence, NPC library (AID 1117342;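 active = compounds that lower survival of HCT116 colon cancer cells in the luminescence readout, no numeric limit stated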); conditions: at 20 µM (top of the series)
[8] = reduced SW480 viability measured with CellTiter-Glo, NPC library, primary (AID 1117343;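 active = compounds that lower viability of the colon cancer cells in the luminescence readout, with no numeric limit stated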); conditions: CellTiter-Glo luminescence; at 20 µM (top of the series)
[9] = NPC library primary testing for decreased DLD-1 cell viability via CellTiter-Glo (AID 1117346;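 active = compounds that lower survival of DLD-1 colon cancer cells in the luminescence readout, no cutoff given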); conditions: DLD-1 viability, CellTiter-Glo luminescence; at 20 µM (top of the series)
[10] = target: 6-phosphogluconate dehydrogenase, decarboxylating (Homo sapiens) (UniProt P52209); experiment: inhibition of human phosphogluconate dehydrogenase – biochemical, recombinant enzyme, NADPH absorbance, primary screen (AID 1159550;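 active = at least 20% inhibition of 6-phosphogluconate dehydrogenase activity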); conditions: recombinant 6PGD, NADPH absorbance 341 nm; at 10 µM; stronger effect = higher value
Chain of 6-phosphogluconate dehydrogenase, decarboxylating (Homo sapiens) (P52209 whole entry, looked up): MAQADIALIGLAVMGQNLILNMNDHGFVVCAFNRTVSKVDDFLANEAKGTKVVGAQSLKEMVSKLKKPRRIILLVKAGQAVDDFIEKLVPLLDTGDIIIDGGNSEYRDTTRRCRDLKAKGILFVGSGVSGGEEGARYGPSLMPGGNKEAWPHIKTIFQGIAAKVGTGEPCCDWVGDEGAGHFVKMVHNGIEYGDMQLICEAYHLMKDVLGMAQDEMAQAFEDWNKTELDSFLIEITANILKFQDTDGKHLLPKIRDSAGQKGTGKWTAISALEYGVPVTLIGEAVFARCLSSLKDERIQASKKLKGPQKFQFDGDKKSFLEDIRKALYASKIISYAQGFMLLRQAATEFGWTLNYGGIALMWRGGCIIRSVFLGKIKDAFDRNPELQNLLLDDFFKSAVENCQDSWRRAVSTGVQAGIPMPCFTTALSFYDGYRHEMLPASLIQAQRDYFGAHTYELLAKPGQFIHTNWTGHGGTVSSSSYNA

Compound	parasite load remaining [1]	viability [1]	nuclear beta-catenin stimulation ([2]; at 10 µM)	nuclear beta-catenin stimulation ([2]; stimulation, at 2 µM)	insulin secretion stimulation [3]	viability decrease [4]	tube area decrease [5]	GLP1 secretion stimulation [6]	inhibition of viability [7]	viability decrease (inhibition) [8]	viability decrease (inhibition) [9]	inhibition [10]
CC[C@]12CCCN3CCc4c(n(c5ccccc45)[C@@](O)(C(=O)OC)C1)[C@@H]32	27.1% (inactive) and 109% (inactive)	48.5% and 87%	-2.1% (inactive)	-0.6%	-1.7% (inactive)	-2.5% (inactive)	25.6% (inactive)	-2.6% (inactive)	-43.9% (inactive)	0.1% (inactive)	-31.5% (inactive)	-2.98% (inactive)
Cc1nnc(NS(=O)(=O)c2ccc(N)cc2)s1	77.8% (inactive) and 214% (inactive) and 50.9% (inactive)	95.4% and 74.4% and 104%	-0.1% (inactive)	1.2%	-2.4% (inactive)	6.15% (inactive)	19.3% (inactive)	2.8% (inactive)	0.2% (inactive)	86.3% (active)	3.2% (inactive)	-8.84% (inactive)
O=C(CCBr)N1CCN(C(=O)CCBr)CC1	146% (inactive) and 41.7% (inactive)	86.4% and 105%	1.4% (inactive)	1.7%	-2.1% (inactive)	56.1% (active)	60.5% (active)	-4.4% (inactive)	-0.5% (inactive)	3.9% (inactive)	-14% (inactive)	-1.69% (inactive)
CCN(CC)CCOc1ccc(/C(=C(\Cl)c2ccccc2)c2ccccc2)cc1	16% (inactive) and 5.06% (inactive)	73.6% and 90.4%	40.9% (active)	12.4%	3.6% (inactive)	102% (active)	110% (active)	22.8% (active)	102% (active)	124% (active)	103% (active)	-19.7% (inactive)
COc1cc2c3cc1Oc1cc(ccc1O)C[C@@H]1c4c(cc(OC)c(O)c4Oc4ccc(cc4)C[C@@H]3N(C)CC2)CC[N+]1(C)C	55.9% (inactive) and 65.3% (inactive)	118% and 192%	3.1% (inactive)	-0.1%	-0.3% (inactive)	-3% (inactive)	13.9% (inactive)	-1.7% (inactive)	-1.93% (inactive)	5.3% (inactive)	-2.9% (inactive)	0.384% (inactive)
NC(=O)c1ccccc1O	47.6% (inactive) and 47.5% (inactive)	78.6% and 92.9%	0.9% (inactive)	0.5%	-0.8% (inactive)	5.6% (inactive)	-13.1% (inactive)	0.3% (inactive)	10.6% (inactive)	27.7% (inactive)	0.25% (inactive)	-8.81% (inactive)
OCC(O)CN1CCN(c2ccccc2)CC1 (centres undefined)	36.8% (inactive) and 188% (inactive) and 98.1% (inactive)	50.7% and 71.2% and 93.7%	-1.5% (inactive)	0.8%	0.6% (inactive)	-6.6% (inactive)	-0.2% (inactive)	-1.1% (inactive)	4.03% (inactive)	29% (inactive)	-12.9% (inactive)	8.41% (inactive)
Nc1nc(=S)c2[nH]cnc2[nH]1	146% (inactive) and 64.9% (inactive)	48.2% and 41.8%	14.8% (inactive)	6.2%	-2% (inactive)	47.4% (active)	104% (active)	1.9% (inactive)	96.4% (active)	101% (active)	52.9% (active)	4.15% (inactive)
O=C(O)[C@@H]1[C@H]2C[C@H]3c4[nH]c5ccccc5c4CCN3C[C@@H]2CC[C@@H]1O	106% (inactive) and 85.7% (inactive)	104% and 83.6%	0.4% (inactive)	1.8%	-0.3% (inactive)	-25.2% (inactive)	9.1% (inactive)	0.3% (inactive)	-4.53% (inactive)	13% (inactive)	-18.9% (inactive)	2.44% (inactive)
Nc1ccc(C(=O)O)cc1	102% (inactive) and 75.6% (inactive)	74.3% and 91.3%	-0.9% (inactive)	0.3%	-1% (inactive)	2.35% (inactive)	-16.4% (inactive)	0.8% (inactive)	-6.1% (inactive)	13.3% (inactive)	-4.7% (inactive)	6.16% (inactive)
CC(=O)Nc1ccccc1	92.8% (inactive) and 37.4% (inactive)	71.9% and 93.5%	5.2% (inactive)	1.4%	1% (inactive)	-5.1% (inactive)	-10.1% (inactive)	2.1% (inactive)	2.3% (inactive)	25.2% (inactive)	3.55% (inactive)	-5.03% (inactive)
COc1cc(N)c(Cl)cc1C(=O)NC1CCN(Cc2ccccc2)CC1	50.5% (inactive) and 24.1% (inactive) and 67.3% (inactive)	116% and 86.9% and 74.5%	3.1% (inactive)	0.9%	9.3% (inactive)	-6.7% (inactive)	5.3% (inactive)	-0.7% (inactive)	38.2% (inactive)	26.2% (inactive)	6.4% (inactive)	-7.99% (inactive)

Reference: PubChem BioAssay
